Assay outcomes: PubChem BioAssay, several laboratories
The list is not random: actives were taken first. Their share in the collection is about 4.1%.
NALP1 yeast inh: NALP1 inhibition; inhibition, % at 10 µM; S. cerevisiae NALP1/ASC/caspase-1 growth, X-gal OD620, 72 h; 280,000 compounds, 0.61% hits; in the data active means inhibition mostly above about 24%, no sharp cut-off; inactive means mostly below about 32%
NLRP3 yeast inh: NALP3 inhibition in yeast | Yeast reconstituted NLRP3/ASC/caspase-1, beta-gal luminescence, 24 h | inhibition, % at 10 µM | 330,000 compounds, 0.39% hits | AID 2825;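 active means inhibition of 50% or more; inactive means inhibition below 50%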;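 further: plate controls were induced DMSO wells for no effect and uninduced yeast grown without galactose for full effect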
tim10-1 inh: growth inhibitors of tim10-1 mutant yeast; 330,000 compounds, 2.2% hits; S. cerevisiae tim10-1 ts strain growth, BacTiter-Glo, 24 h; inhibition, % at 20 µM;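 active means inhibition of at least 40%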;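 further: mutant grown at 25 °C; 0% = DMSO wells with yeast and 100% = wells holding no yeast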
PfHsp90 set2: growth inhibition of yeast expressing Plasmodium Hsp90. S. cerevisiae expressing PfHsp90, BacTiter-Glo ATP, 48 h; yeast lacking PDR1 and PDR3 efflux regulators. inhibition, % at 9.4 µM. 310,000 compounds, 0.32% hits;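 active means every replicate shows inhibition above about 80%, whatever the replicate mean, limit read from the data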;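 further: 0% = DMSO neutral controls and 100% = 20 µM radicicol positive controls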
tim23-1 inh: growth inhibitors of tim23-1 mutant yeast; S. cerevisiae tim23-1 growth, BacTiter-Glo luminescence, 24 h; inhibition, % at 20 µM; 330,000 compounds, 1.3% hits;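 active means growth inhibition of the mutant yeast at or above 50%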;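 further: temperature-sensitive mutant grown at 25 °C; plate controls were DMSO-treated mutant yeast for no effect and medium wells lacking yeast for full effect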
TIM10 inh: inhibits growth of TIM10 yeast strain; S. cerevisiae TIM10 strain growth, BacTiter-Glo luminescence, 24 h; inhibition, % at 10 µM; 330,000 compounds, 1.4% hits; AID 463195;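 active means inhibition of 40% or more at the single tested concentration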;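 further: wild-type TIM10 isogenic control strain grown at permissive 25 °C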
tim10-1 confirm: tim10-1 yeast growth inhibition, confirmed; shares compounds with tim10-1 inh; AID 463213; S. cerevisiae tim10-1 ts strain growth, BacTiter-Glo, 24 h; 7,400 compounds, 56% hits; inhibition, % at 20 µM;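 active means inhibition of yeast growth at or above a set limit in either of two repeat tests at 20 µM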;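 further: tim10-1 mutant grown at permissive 25 °C to find synthetic lethal compounds; 0% = DMSO yeast wells and 100% = medium wells without yeast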
The depositor's hits bear a star; · = no result shown; ! = repeats disagree.

SMILES	NALP1 yeast inh	NLRP3 yeast inh	tim10-1 inh	PfHsp90 set2	tim23-1 inh	TIM10 inh	tim10-1 confirm
COc1ccc(NC(=O)N(CCC(C)C)C(C)c2ccccn2)c(OC)c1 (centres undefined)	5.2	12.6	41.2*	-18.8	48.2	-15.6	20.4
O=C(/C=C\c1ccc(-c2ccccc2)o1)c1ccccc1	41.0	12.6	48.3*	6.1	45.5	31.4	48.2*
O=C(Nc1ncc([N+](=O)[O-])s1)c1cccs1	7.1	20.2	42.8*!	53.6	31.7	21.5	38.0*
Cn1cnc2cc(NC(=O)c3cccs3)ccc21	-10.2	21.1	17.8	-8.1	11.2	29.5	·
COc1cccc(CN2CCNC(=O)C2CC(=O)NCCN2CCCCC2=O)c1 (centres undefined)	16.1	9.6	13.7	-0.1	1.0	-0.2	·
CCCCNC(=S)Nc1ccc(C(F)(F)F)cc1	15.9	7.3	54.3*	-13.5	46.9	21.1	31.2*
N#Cc1ccc(-c2csc(NNC(=O)c3ccccc3)n2)cc1	14.0	18.6	3.8	·	9.0	-6.1	·
CCn1c(-c2ccccc2)c(C(=O)CC#N)c2ccccc21	-7.3	4.2	42.2*	-32.6	31.6	25.4	30.0*
O=C(/C=C\c1ccco1)Nc1ccc(N2CCN(C(=O)c3ccccc3)CC2)cc1	14.9	15.6	42.3*	-1.9	41.5	18.3	31.6*
CC(=O)Nc1ccc(NS(=O)(=O)c2ccc(-c3cnc(C4CC4)o3)cc2)cc1	11.3	14.0	12.3	-14.3	12.1	-1.1	·
C=CC(C)(C)O[C@@H]1O[C@H](CO)[C@@H](O)[C@H](O)[C@H]1O	·	8.8	6.9	14.7	-4.8	6.4	·
COc1ccc(NC(=O)C2CCCCN2S(=O)(=O)c2ccc(F)cc2)c(OC)c1 (centres undefined)	1.2	4.1	43.8*	2.9	31.4	33.7	28.6
CCCCN1CC(COCc2ccccc2)Oc2cccc(Oc3ccc(C)cc3)c2S1(=O)=O (centres undefined)	·	·	·	-0.8	·	·	·
CC(=O)COC(=O)c1cc(-c2ccc(C)cc2)nc2ccccc12	12.4	20.7	36.7	-1.0	24.8	34.8	·
COc1ccc(CN2CCNC(=O)C2CC(=O)N2CCCN(C(C)=O)CC2)c(OC)c1 (centres undefined)	6.1	-7.6	9.3	6.9	3.5	7.5	·
COc1cccc(-c2nc(=S)c3c(n2Cc2ccco2)CCCC3)c1	-3.9	12.3	42.0*	-24.8	16.5	20.1	40.1*
CC1(c2nnc(-c3ccncc3)o2)CC(c2ccc(Cl)cc2)=NO1 (centres undefined)	·	16.2	-17.7	10.2	7.4	-29.2	·
O=C(Nc1ccc(Cl)cc1)Nc1csc([N+](=O)[O-])c1	·	33.7	12.8	·	21.7	19.0	·
COc1ccc(CC(=O)Nc2nc(-c3ccccc3)c(C(C)=O)s2)cc1OC	9.9	3.9	47.8*	-11.2	18.2	12.2	26.9
COc1cc(C(=O)NC(=S)Nc2ccc(Cc3ccncc3)cc2)cc(OC)c1OC	7.7	9.3	46.5*	-5.0	40.1	13.9	35.4*
S=c1[nH]nc(-c2ccco2)n1/N=C/c1ccc(Cl)cc1Cl	5.2	16.4	38.3	-24.4	37.4	38.4	·
Cc1cc(C)c(S(=O)(=O)N2CCCCC2CCNC(=O)C(=O)NCCN2CCOCC2)c(C)c1 (centres undefined)	·	28.3	28.3	4.0	20.2	6.3	·
COc1ccccc1C/C(N)=N/OC(=O)COc1ccccc1C	10.0	5.3	40.8*	-18.9	34.0	38.8	40.4*
COc1cc(OC)cc(C(=O)NCCOC23CC4CC(CC(C4)C2)C3)c1	6.1	-1.9	45.5*	4.1	24.5	4.4	30.3
Clc1cccc(Cl)c1/C=C/c1ccn[nH]1	9.2	-3.7	54.7*	-14.5	39.0	17.9	39.6*
O=C(CNC(=O)c1ccccc1)OCc1cccc(Br)c1	-0.3	4.2	-23.2	3.6	0.2	-19.8	·
Cc1noc(C)c1CSCC(=O)Nc1nc(-c2ccc(F)c(F)c2)cs1	·	21.5	40.4*	-5.7	25.1	35.5	29.0
Cc1cc(C(=O)CN2c3cccc4cccc(c34)S2(=O)=O)c(C)n1C	·	13.0	6.1	8.6	27.3	5.0	·
O=C(Nc1nc(-c2cc(F)ccc2F)cs1)C1=NN(c2ccccc2)C(=O)CC1	0.1	14.1	44.6*	-31.5	16.7	37.8	25.6
Cc1nn(Cc2cccc(C(=O)NC34CC5CC(CC(C5)C3)C4)c2)c(C)c1Br	18.8	-0.4	43.4*	9.0	26.1	20.0	27.7
